Source: PubChem BioAssay
HCV inh = blocks hepatitis C virus; Huh7.5.1 HCVcc-Cre infection, luciferase reporter, 44 h; Potency, µM (top dose mostly 41.8 µM), most hits filed as inhibitors; actives 3.4% (n = 340,000)
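1,000 cells/well; 4 h culture; + compound; + HCVcc-Cre (~0.5 moi); 44 h; luciferase substrate, RT 15 min; read 15 sec.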
Shiga toxin inh = inhibitors of Shiga toxin in Vero cells; actives 9.2% (n = 290,000); Vero cells, Shiga toxin protein synthesis inhibition reporter; AID 2315; inhibition, % at 38.7 µM; in the data active = inhibition mostly above about 28%, no sharp cut-off; inactive = mostly below about 43%
Cycloheximide cs = counter-screen for Shiga toxin inhibitors: cycloheximide protein synthesis inhibition; cell reporter, cycloheximide protein synthesis inhibition counterscreen; max response, %; actives 12% (n = 300,000); in the data active = max response mostly above about 13%, no sharp cut-off; inactive = mostly below about 14%; also: read at 38.3 µM for the half of the compounds with a filed dose
Pf growth 96h = inhibits malaria parasite growth, 96 h; P. falciparum luciferase reporter growth, 96 h; actives 6.9% (n = 320,000); Potency, µM (series often up to 28.7 µM), usual class: inhibitors; AID 504834
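96 h incubation, 37 C, 5% CO2, of luciferase-reporter P. falciparum-infected RBCs (2% hematocrit, 0.05% parasitemia final) with test compounds; endpoint luminescence.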
HCMV antiviral = inhibitors of human cytomegalovirus; HFF cells, HCMV-luciferase reporter, 72 h; active compounds read low; activity change, negative = inhibition, % at 57.5 µM; actives 4.5% (n = 410,000); AID 1259415; in the data active = activity change below about -60%; inconclusive = no clear call, values can overlap the other calls; inactive = above about -39%
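HFF cells seeded 16 h at 37C, treated with compounds, infected with luciferase-reporter HCMV at MOI 1 PFU/cell; luciferase read at 72 h post infection, normalized to buffer-only and Salinomycin controls.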
Pf growth 48h = inhibits P. falciparum growth in the first generation, 48 h. P. falciparum luciferase growth in erythrocytes, 48 h. Potency, µM (doses to about 28.7 µM), most hits filed as inhibitors. actives 5.9% (n = 310,000). AID 504832
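Luciferase-expressing P. falciparum in infected erythrocytes (2% hematocrit, 0.1% parasitemia final) in RPMI 1640/0.5% Albumax were exposed to compound for 48 hours at 37 C, 5% CO2; growth read as luminescence.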
Large screens that a line does not name were inactive. Only some compounds are listed: those with a hit (about 21% of all), similar ones and a draw of the others. Unless noted, calls follow the shape of the dose curve; as a rule, active = well fitted inhibition curve with a large enough effect; inconclusive = small, poorly fitted or top-dose-only effect, or another doubt; inactive = no such curve, though single readings can be large or run the other way.

CCCCOC(=O)CSCC(=O)N1N=C(c2cccs2)CC1c1ccc(F)cc1 (stereo not drawn)	none
COc1ccc2c(Sc3ccccc3)c(C(=O)NCCN(C)C)[nH]c2c1	none (no result: HCV inh, Shiga toxin inh, Cycloheximide cs, Pf growth 96h, Pf growth 48h)
COc1ccc(Cl)cc1S(=O)(=O)Nc1ccncc1	none
O=S(=O)(Cc1ccccc1)N1CCN(Cc2ccc(Br)cc2)CC1	Shiga toxin inh 30.9, Cycloheximide cs 34.8, Pf growth 96h inconclusive, HCMV antiviral inconclusive (no result: HCV inh)
COc1ccc(-c2noc(CN3CCN(c4ccccc4F)CC3)n2)cc1OC	HCV inh inconclusive
Clc1ccc(-n2nnnc2CN2CCOCC2)cc1	none
COc1ccc(C(=O)OCC(=O)N2CCCCCC2)cc1S(=O)(=O)N1CCOCC1	Pf growth 96h inconclusive (no result: Shiga toxin inh, Cycloheximide cs)
CCCNS(=O)(=O)c1ccc(CCC(=O)Nc2cc(Cl)ccc2Oc2ccccc2)cc1	HCV inh 10µM, Pf growth 48h 13µM
COc1ccc(C2=CC(c3ccc(N(C)C)cc3)n3nnnc3N2)cc1 (stereo not drawn)	none (no result: HCV inh, Shiga toxin inh, Cycloheximide cs, Pf growth 96h, Pf growth 48h)
CCCc1ccc2oc(C(=O)N3CCC(N4CCCC(O)C4)CC3)c(C)c2c1 (stereo not drawn)	Pf growth 48h inconclusive
c1ccc(C2=NN(c3ccccc3)CC2)cc1	Shiga toxin inh 114, Cycloheximide cs 61
CCN(CC)S(=O)(=O)c1ccc(N2CCOCC2)c(NS(=O)(=O)c2cccs2)c1	none (no result: Shiga toxin inh, Cycloheximide cs)
Cc1ccc(NC(=O)C2CCN(S(=O)(=O)c3ccc4c(c3)OCCCO4)CC2)nc1	HCV inh inconclusive, Pf growth 96h inconclusive, HCMV antiviral -63, Pf growth 48h inconclusive (no result: Shiga toxin inh, Cycloheximide cs)
C=CCn1c(C)csc1=Nc1ccc(C(C)=O)cc1	Shiga toxin inh 111, Cycloheximide cs 34
COc1ccc(/C=C/C(=O)c2cc(Cl)cc(Cl)c2O)c(OC)c1	HCV inh inconclusive, HCMV antiviral inconclusive
COc1ccccc1CNC(=O)C(C)n1nc(C)c2c(C)n(-c3ccccc3)nc2c1=O (stereo not drawn)	Pf growth 96h inconclusive, Pf growth 48h inconclusive
Cc1cc(C(=O)NC(C)CCc2ccccc2)ccc1[N+](=O)[O-] (stereo not drawn)	Cycloheximide cs 18 (no result: Shiga toxin inh)
Cc1ccc(OCC(O)CN2CCOCC2)cc1 (stereo not drawn)	none (no result: Shiga toxin inh)
CCC(=O)Nc1ccc(C)cc1-c1nc2ccccc2n(CC(=O)c2ccc(C)cc2)c1=O	none (no result: HCV inh, Shiga toxin inh, Cycloheximide cs, Pf growth 96h, Pf growth 48h)
COc1ccc(/C=N\NC(=O)c2ccccc2OC)cc1COc1ccccc1C	HCV inh inconclusive, Pf growth 48h 13µM
COc1cc2c(cc1NC(=O)c1cccnc1)oc1ccccc12	HCV inh 3.2µM, Cycloheximide cs 29 (no result: Pf growth 48h)
COc1ccc(C(=O)Nc2ccccc2C(=O)Nc2ccccc2C(=O)O)cc1	Cycloheximide cs 29 (no result: Shiga toxin inh)
COCCN(C(=O)Cc1cccs1)C(C(=O)NC1CCCC1)c1cc(OC)c(OC)c(OC)c1 (stereo not drawn)	Shiga toxin inh 111.0, Cycloheximide cs 49.0
COc1ccccc1OCC(=O)NC1CC(C)(C)NC(C)(C)C1	none
Nc1c(C(=O)c2ccc(Cl)cc2)sc2nc3c(cc12)CCC3	Cycloheximide cs 32, Pf growth 96h inconclusive
CCCCC(CC)C(=O)Nc1ncc([N+](=O)[O-])s1 (stereo not drawn)	HCV inh inconclusive, HCMV antiviral -74
Cc1nc(CNC(=O)C2CCC(=O)N(CCc3ccc(Cl)cc3)C2)sc1C (stereo not drawn)	Pf growth 48h inconclusive
O=C(NNC(=O)c1ccc(NC(=O)c2ccccc2)cc1)Nc1ccccc1	Pf growth 96h inconclusive, HCMV antiviral -62
COc1ccc(C)cc1NC(=O)c1sc2ncnc(N3CCN(c4ccccn4)CC3)c2c1C	HCV inh 1.4µM, Pf growth 48h inconclusive
CC(C)CCNS(=O)(=O)c1ccc(N2CCCCS2(=O)=O)cc1	none (no result: HCV inh, Shiga toxin inh, Cycloheximide cs, Pf growth 96h, Pf growth 48h)
CSC(=S)N(C)C1CCS(=O)(=O)C1 (stereo not drawn)	none
CCCCOc1ccccc1Cn1c(=O)oc2ccccc21	none
COc1ccc(CNC(=O)C(=O)NCC2OCCN2S(=O)(=O)c2ccc(C)cc2)cc1 (stereo not drawn)	Pf growth 96h inconclusive (no result: HCV inh)
CC(C)[C@H](NC(=O)c1cccc(S(=O)(=O)N2CCOCC2)c1)C(=O)Nc1nc2ccccc2s1	HCV inh inconclusive, Shiga toxin inh active, Cycloheximide cs 26, Pf growth 96h 10µM, Pf growth 48h 15µM
Cn1c(=O)c2c(nc(N3CCOCC3)n2Cc2ccccc2)n(C)c1=O	none (no result: HCV inh, Shiga toxin inh, Cycloheximide cs, Pf growth 96h, Pf growth 48h)
N/C(=N\OC(=O)c1ccc([N+](=O)[O-])cc1)c1cccnc1	Shiga toxin inh 116.6, Cycloheximide cs 13.8
CC1Sc2ccc(C(=O)NCc3ccccn3)cc2NC1=O (stereo not drawn)	Pf growth 96h inconclusive, HCMV antiviral inconclusive (no result: Shiga toxin inh, Cycloheximide cs)
Cc1csc(NC(=O)c2ccoc2C)n1	Shiga toxin inh 63.6, Cycloheximide cs 49.2
O=C(O)/C=C/c1ccc(S(=O)(=O)Nc2ccc(OCc3ccccc3)cc2)cc1	none
COc1ccc(CCN(C)C(=O)c2cc(-c3ccccc3)nc3ccccc23)cc1OC	Pf growth 96h 7.38µM, Pf growth 48h 13.1µM (no result: HCV inh)
CCCn1c(=O)c2c(C(=O)OCC)cc(-c3ccco3)nc2n(CCC)c1=O	HCV inh inconclusive, Pf growth 96h 1.47µM (no result: Pf growth 48h)
Cn1cnc2cc(NCc3ccccc3Cl)ccc21	Shiga toxin inh 105, Cycloheximide cs 39
Cc1cccc(NC(=O)CNC(=O)[C@@H](Cc2ccccc2)NC(=O)[C@H]2O[C@@H](n3ccc(N)nc3=O)[C@H](O)[C@@H]2O)c1C	none (no result: HCV inh, Shiga toxin inh, Cycloheximide cs, Pf growth 96h, Pf growth 48h)
Cc1cccc(NC(=S)NC2CCN(Cc3ccccc3)CC2)c1C	Pf growth 96h inconclusive, Pf growth 48h inconclusive
O=C(NC1CCCCC1)c1ccc2c(c1)N(Cc1cccc(F)c1)C(=O)c1ccccc1S2	none (no result: HCV inh, Shiga toxin inh, Cycloheximide cs, Pf growth 96h, Pf growth 48h)
CCOC(=O)C1(CC2CCCCO2)CCN(C(=O)Nc2ccccc2)CC1 (stereo not drawn)	Shiga toxin inh 35.5, Cycloheximide cs 28.7, Pf growth 48h inconclusive
Cc1ccc(C(C(=O)NC2CCCC2)N(C(=O)c2csnn2)C2CC2)cc1 (stereo not drawn)	none
O=C(CN1CCOCC1)N/N=C/c1cc2ccccc2nc1Cl	Pf growth 96h 1.5µM
